Data: the supplement of paper PMC6555819

What was measured:
Assay in all cases: PBM binding z-score (relative to random genomic background probes); higher = stronger binding; sequences stand for … in GC…GCGATTGACAGCGTAGAATGAAGG
[1] = system: FXR:RXRa (NR concentration 270 nM, RXRa partner concentration 90 nM)
Procedure, shortened: (§1)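 Custom Agilent 4×180K protein-binding microarrays carried double-stranded probes, each with a 34-nt variable region. These regions held direct-repeat seeds, single-nucleotide variants, half-site ablations and random human genomic background sequences. Ligand-free nuclear receptor dimers were incubated on the arrays for 1 h, antibodies against each partner (one per run) detected binding, and scanned fluorescence was regression-normalized. Binding z-scores take the random background probes as reference.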

[2] = system: LXRa:RXRa (NR concentration 270 nM, RXRa partner concentration 90 nM)
Procedure, shortened: as §1

[3] = system: LXRa homodimer (NR concentration 270 nM)
Procedure, shortened: as §1

[4] = system: LXRb:RXRa (NR concentration 270 nM, RXRa partner concentration 90 nM)
Procedure, shortened: as §1

[5] = system: LXRb homodimer (NR concentration 270 nM)
Procedure, shortened: as §1

[6] = system: PPARa:RXRa (NR concentration 270 nM, RXRa partner concentration 90 nM)
Procedure, shortened: as §1

[7] = system: PPARg:RXRa (NR concentration 180 nM, RXRa partner concentration 90 nM)
Procedure, shortened: as §1

[8] = system: PPARg:RXRa 270nM:90nM, anti-RXR (NR concentration 270 nM, RXRa partner concentration 90 nM)
Procedure, shortened: as §1

[9] = system: PPARg:RXRa 30nM:10nM, anti-RXR (NR concentration 30 nM, RXRa partner concentration 10 nM)
Procedure, shortened: as §1

[10] = system: PPARg:RXRa 90nM:30nM, anti-RXR (NR concentration 90 nM, RXRa partner concentration 30 nM)
Procedure, shortened: as §1

[11] = system: PPARg:RXRa DBDmut IVT, anti-RXR (DBD mutation: RXRa K156A/R161A, NR concentration 270 nM, RXRa partner concentration 90 nM)
Procedure, shortened: as §1

[12] = system: PPARg:RXRa IVT, anti-PPARg (NR concentration 270 nM, RXRa partner concentration 90 nM)
Procedure, shortened: as §1

[13] = system: PPARg DBDmut:RXRa IVT, anti-PPARg (DBD mutation: PPARg1 K132A/R137A, NR concentration 270 nM, RXRa partner concentration 90 nM)
Procedure, shortened: as §1

[14] = system: PPARg DBDmut IVT, anti-PPARg (DBD mutation: PPARg1 K132A/R137A, NR concentration 270 nM)
Procedure, shortened: as §1

[15] = system: PPARg homodimer (NR concentration 180 nM)
Procedure, shortened: as §1

[16] = system: PXR:RXRa (NR concentration 270 nM, RXRa partner concentration 90 nM)
Procedure, shortened: as §1

[17] = system: PXR homodimer (NR concentration 270 nM)
Procedure, shortened: as §1

[18] = system: RARa:RXR (NR concentration 270 nM, RXRa partner concentration 90 nM)
Procedure, shortened: as §1

[19] = system: RARa homodimer (NR concentration 270 nM)
Procedure, shortened: as §1

[20] = system: RARb:RXRa (NR concentration 270 nM, RXRa partner concentration 90 nM)
Procedure, shortened: as §1

Sequence | PBM binding z-score [1] | PBM binding z-score [2] | PBM binding z-score [3] | PBM binding z-score [4] | PBM binding z-score [5] | PBM binding z-score [6] | PBM binding z-score [7] | PBM binding z-score [8] | PBM binding z-score [9] | PBM binding z-score [10] | PBM binding z-score [11] | PBM binding z-score [12] | PBM binding z-score [13] | PBM binding z-score [14] | PBM binding z-score [15] | PBM binding z-score [16] | PBM binding z-score [17] | PBM binding z-score [18] | PBM binding z-score [19] | PBM binding z-score [20]
ACTAGCAGGCCGAGGGTCACTCAAGATTAGTCCG | 0.88 | 1.52 | -0.557 | 1.31 | -0.725 | 2.71 | 3.61 | 4.99 | 2.21 | 4.78 | -0.156 | 1.16 | -0.888 | -0.885 | 0.902 | 1.71 | -0.0802 | 2.32 | -0.0933 | 2.43
TTTTGTAGATCAACAGGAGGTTAAGAAAGATCGA | 0.519 | 1.38 | 0.44 | 1.16 | 0.116 | 1.7 | 0.596 | 1.25 | 1.03 | 1.29 | 1.26 | 1.98 | 1.18 | 1.43 | 0.903 | 0.932 | 0.512 | 1.34 | 1.05 | 0.73
AATACAGGGTCACTCGGCCAGAGTAGGTACGAAT | 6.58 | 5.13 | 1.19 | 4.06 | 1.03 | 5.6 | 6.87 | 5.81 | 2.53 | 4.66 | 3.09 | 5.09 | 2.08 | 1.63 | 2.92 | 3.49 | 0.336 | 4.66 | 0.723 | 4.39
CGTCCAAGGTCATAGGAGCTCAGTGAAGACAGAT | 7.5 | 5.19 | 0.569 | 3.82 | 0.584 | 5.64 | 4.69 | 5.04 | 1.57 | 3.6 | 2.78 | 3.29 | 1.43 | -0.573 | 2.6 | 4.27 | 1.07 | 4.66 | 0.0934 | 5.1
GCTGCTAGGTGAGGTTGGTCAGCTAACGGGTACG | -0.483 | -0.442 | -0.661 | -0.672 | -0.761 | -0.326 | -0.331 | -0.69 | -1.04 | -0.961 | 2.07 | 0.995 | -0.621 | -0.843 | -0.464 | -0.499 | -0.63 | -0.358 | -0.904 | 0.502
TAGCGTAGGTCATTGGGCCAGTATAGTACGCATC | 4.93 | 3.92 | 0.617 | 2.84 | 0.375 | 4.15 | 3.75 | 3.91 | 1.25 | 2.52 | 1.8 | 3.26 | 0.193 | -0.343 | 1.85 | 2.07 | -0.335 | 2.36 | -0.0783 | 3.74
TCTTGTAGATCAGCAGGTTAGGAAAGCTGGCCAA | -0.1 | 0.244 | -0.295 | -0.112 | -0.394 | 0.532 | -0.423 | 1.47 | 2.53 | 2.15 | 1.65 | 0.124 | -0.587 | -0.926 | 0.0866 | -0.035 | -0.454 | 0.152 | 0.51 | 0.179
